Drawing on ChEMBL document CHEMBL1157539, “Thousands of chemical starting points for antimalarial lead identification” (Nature, 2010), this text covers Inhibition for 38 compounds.

Usually Inhibition stands for the drop in the measured response relative to a control, in per cent. Lower therefore signals a weak effect.

Values joined by “and” are separate entries in the source; they are usually repeats but may differ in a detail not shown here. Equal entries are not always repeated.

The test system of one assay is Plasmodium falciparum. Put plainly: GSK_TCMDC: Inhibition of Plasmodium falciparum Dd2 in whole red blood cells, using parasite LDH activity as an index of growth. Test compounds present at 2uM. Format: functional.
With `COc1ccc(CC(C)NCC(O)c2cccc(Cl)c2)cc1C` (configuration not stated), the Inhibition turned out to be 78%.

`Cn1nc(-c2ccc(S(=O)(=O)N3CCC(CN4CCC(c5c[nH]c6ccccc56)CC4)CC3)s2)cc1C(F)(F)F`: the Inhibition was found to be 48%.

`COCCNCc1ccc(-c2ccc(CN(C(=O)Nc3ccccc3)C3CCN(Cc4ccccc4)CC3)cc2)cc1.O=C(O)C(F)(F)F` returned an Inhibition of 39%.

`CN1CC[C@H](N(Cc2ccccc2F)c2ccc(C#N)c(Cl)c2)C1` came in with an Inhibition of 68%.

In a further assay the test system is HepG2. The experiment in a line: GSK_TCMDC: Percent inhibition of human HepG2 cell line. Test compounds present at 10uM. Format: functional.
`Cc1ccc2c(C3=CCN(CCCCC4(C)C(=O)Nc5c(F)cccc54)CC3)c(C)[nH]c2c1` (configuration not stated) gave an Inhibition of 5%.

On to `O=C(c1ccccc1)C1CC1CN1CC=C(c2c[nH]c3ccccc23)CC1` (configuration not stated), for which the Inhibition worked out at 4%.

The compound `Br.CC(Cc1ccc(CSC(C)C)cc1)NCC(O)c1cccc(Cl)c1` (configuration not stated) had an Inhibition of 11%.

As to `O=P(O)(O)Oc1c(Br)cc(Br)cc1-c1cc(Br)cc(Br)c1O` [BROMOFENOFOS], the Inhibition came out at 10%.

For the compound `CC[C@H]1CN2CC[C@@H]1C[C@H]2[C@H](O)c1cc(N2CCC(O)(c3ccccc3)CC2)nc2ccc(OC)cc12`, the Inhibition is listed as 14%.

Regarding `N#Cc1c(Cl)cccc1Oc1ccc(S(=O)(=O)NC2CCC(CN3CCC(c4c[nH]c5ccccc45)CC3)CC2)cc1` (configuration not stated), the Inhibition is 31% and 29%.

Turning to `CN1CCN(c2ccc3[nH]c(-c4ccc5[nH]c(-c6ccc(O)cc6)nc5c4)nc3c2)CC1.Cl.O`, the Inhibition is on record as 0%.

`CNCCCCCCOc1ccc(CC(C)NCC(O)c2cccc(C(F)(F)F)c2)cc1.Cl` (configuration not stated) showed an Inhibition of 99%.

The compound `CN(c1ccc(NC(=O)CCOc2ccccc2)cc1)C1CCN(Cc2cccc(O)c2)CC1.O=C(O)C(F)(F)F` registered an Inhibition of 18%.

In turn, `Cc1[nH]c2ccccc2c1C1=CCN(CCCCC23CCCc4cccc(c42)NC3=O)CC1` (configuration not stated) displayed an Inhibition of 9%.

Regarding `CC(Cc1ccc(Oc2ccccc2)cc1)NCC(O)c1cccc(C(F)(F)F)c1` (configuration not stated), the Inhibition is on record as 16%.

As for `C[C@H](Cc1ccc(OCCCCCCOc2ccccc2)cc1)NC[C@H](O)c1cccc(Cl)c1.Cl`, the Inhibition came out at 21%.

In the case of `O=C(/C=C/c1cc(F)c(F)cc1F)N1CCC(CN2CCC(c3c[nH]c4ccccc34)CC2)CC1`, the Inhibition came to 26%.

Consider `O=C(NC1CCC(CN2CCC(c3c[nH]c4ccccc34)CC2)CC1)c1cc2ccccc2s1` (configuration not stated), for which the Inhibition amounted to 44%.

For the compound `CC(C)C[C@H](Nc1ccc(C#N)c2ccccc12)C(=O)N[C@@H]1CCCc2ccccc21.O=C(O)C(F)(F)F`, the Inhibition was 38%.

For `Cc1c(C(=O)NC2CCC(CN3CCC(c4c[nH]c5ccccc45)CC3)CC2)cnn1-c1c(Cl)cc(Cl)cc1Cl` (configuration not stated), the Inhibition came to 53%.

In turn, `O=C(NC1CCC(CN2CCC(c3c[nH]c4ccccc34)CC2)CC1)c1cn(Cc2ccccc2)c2ccccc12` (configuration not stated) showed an Inhibition of 84%.

`CC[C@H]1CN2CC[C@H]1C[C@@H]2[C@@H](O)c1ccnc2ccc(OC)cc12.Cl` showed an Inhibition of 0%.

Turning to `COc1ccc(OC)c(C(O)C(C)NCc2cc(Cl)ccc2O)c1.Cl` (configuration not stated), the Inhibition stood at 11%.

Compound `CC(C)c1ccc(C=CC(=O)NC2CCC(CN3CCC(c4c[nH]c5ccccc45)CC3)CC2)cc1` (configuration not stated) yielded an Inhibition of 50%.

`CNC(=O)c1ccc2[nH]cc(C3CCN(CC4CCC(NC(=O)/C=C/c5ccc(Cl)c(Cl)c5)CC4)CC3)c2c1` (configuration not stated) displayed an Inhibition of 0%.

`CC(Cc1ccc(C(C)(C)C)cc1)NCC(O)c1ccccc1.Cl` (configuration not stated) had an Inhibition of 5%.

Turning to `O=C(O)/C=C\C(=O)O.OC1(c2ccc(Cl)c(C(F)(F)F)c2)CCN(CCOC2c3ccccc3CSc3ccc(Cl)cc32)CC1` (configuration not stated), the Inhibition came to 3%.

With `CN(C)CCCOc1ccc(CN2CCC(c3c[nH]c4ccc(NCC5CCCCC5)cc34)CC2)cc1.O=C(O)C(F)(F)F`, the Inhibition is 58%.

On to `O=c1c2ccccc2nc(/C=C/c2ccc([N+](=O)[O-])cc2)n1-c1ccccn1`, for which the Inhibition was determined as 5%.

`COc1ccccc1CC(C)NCC(O)c1cccc(Cl)c1` (configuration not stated) registered an Inhibition of 13%.

For `O=C(O)c1ccc2nc(-c3ccc(-c4ccccc4)cc3)n(C3CCN(Cc4ccc(-c5ncc[nH]5)cc4)CC3)c2c1`, the Inhibition was determined as 3%.

Turning to `COC(=O)c1ccc(CC(C)NCC(O)c2cccc(C(F)(F)F)c2)cc1C` (configuration not stated), the Inhibition stood at 6%.

On to `O=C(NC1CCC(CN2CCC(c3c[nH]c4ccccc34)CC2)CC1)c1cc(-c2ccccc2)c(C(F)(F)F)s1` (configuration not stated), for which the Inhibition is listed as 55%.

In turn, `CC[C@H]1CN2CC[C@@H]1C[C@H]2[C@H](O)c1cc(-c2c(C)noc2C)nc2ccc(OC)cc12.Cl` yielded an Inhibition of 4%.

Compound `COC(=O)/C=C/c1ccc(CC(C)NCC(O)c2cccc(Br)c2)cc1` (configuration not stated) showed an Inhibition of 2%.

`Cc1cc(CN2CCN(CCOC(c3ccccc3)c3ccccc3)CC2)ccc1O` returned an Inhibition of 9%.

As to `Cc1c(C)c2c(c(C)c1O)CC[C@](C)(C(=O)NC1CCC(CN3CCC(c4c[nH]c5ccccc45)CC3)CC1)O2` (some centres not stated), the Inhibition was 24% and 27%.

On to `CCOc1ccc2nccc([C@@H](O)[C@@H]3C[C@@H]4CCN3C[C@@H]4CC)c2c1.Cl` [ETHYLHYDROCUPREINE HYDROCHLORIDE], for which the Inhibition was 24%.

`COc1ccc(CC(C)NCC(O)c2cccc(Cl)c2)cc1C` (configuration not stated) yielded an Inhibition of 11%.

For the compound `Cn1nc(-c2ccc(S(=O)(=O)N3CCC(CN4CCC(c5c[nH]c6ccccc56)CC4)CC3)s2)cc1C(F)(F)F`, the Inhibition amounted to 16%.

For the compound `COCCNCc1ccc(-c2ccc(CN(C(=O)Nc3ccccc3)C3CCN(Cc4ccccc4)CC3)cc2)cc1.O=C(O)C(F)(F)F`, the Inhibition came to 16%.

`CN1CC[C@H](N(Cc2ccccc2F)c2ccc(C#N)c(Cl)c2)C1` showed an Inhibition of 18%.
